Bioassay records deposited in PubChem by National Center for Advancing Translational Sciences (NCATS).
ELG1 genotoxic – genotoxicity induction in ELG1-luciferase HEK293T cells; HEK293T ELG1-luciferase reporter, luminescence, 16 h; Potency, µM (top dose mostly 46 µM), hits mostly activators; actives 1.3% (n = 330,000); AID 504466; also: nearly all actives have a fitted effect of over 60% in size
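16 hr compound incubation (37 °C, 5% CO2) of HEK293T cells carrying luciferase-tagged ELG1; luciferase then measured by ONE-Glo luminescence after 30 min at RT.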
Luc counter – counter-screen: inhibitors of Kinase-Glo firefly luciferase; actives 0.28% (n = 200,000); AID 1379; Kinase-Glo luciferase, ATP luminescence, 8 min; Potency, µM (highest dose often 38.3 µM), usual class: inhibitors; also: nearly all actives have a fitted effect of over 60% in size
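Luminescence was the read-out, taken after 8-minute incubation at ambient temperature. Luciferase turned over luciferin with 10 uM ATP in imidazole pH 7.2 buffer containing KCl, MgCl2, Tween 20 and BSA.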
Rab9 prom act – Rab9 promoter activation | AID 485297 | Huh7 Rab9 promoter-luciferase reporter, luminescence, 24 h | Potency, µM (titrated, usually from 9.22 µM), actives largely listed as activators | actives 2.8% (n = 320,000); also: nearly all actives have a fitted effect of over 60% in size
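Measured in stably transfected Huh7 cells bearing a Rab9 promoter–luciferase construct: 24 h compound treatment at 37 °C, followed by luminescence detection.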
SMN2 splice enh – enhancers of SMN2 splice variant expression. HEK293 SMN2-luciferase splicing reporter, luminescence, 30-36 h. Potency, µM (series often up to 46.1 µM), hits mostly activators. actives 2.8% (n = 210,000); also: nearly all actives have a fitted effect of over 55% in size
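HEK293 cells carry an SMN2 […]–luciferase reporter in which exon 7 inclusion puts luciferase in frame. Cells were plated 10-12 h before compound addition, then incubated 30-36 h at 37C. ONE-Glo luminescence was read; sodium butyrate at 4.5 mM final served as control.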
NPC1 promoter act – activates the NPC1 promoter; Huh7 NPC1 promoter luciferase reporter, 24 h; Potency, µM (doses to about 9.22 µM), hits mostly activators; actives 2.4% (n = 320,000); also: nearly all actives have a fitted effect of over 60% in size
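NPC1 promoter–luciferase Huh7 cells; 24 h compound; luminescence.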
FLuc counter – inhibits or activates purified firefly luciferase, miR-21 counter-screen; P08659; purified FLuc, Km substrates, luminescence inhibition; actives 6.9% (n = 360,000); Potency, µM (top dose mostly 57.5 µM), actives largely listed as inhibitors; AID 588342; also: nearly all actives have a fitted effect of over 55% in size
Target sequence (P08659 whole entry, looked up): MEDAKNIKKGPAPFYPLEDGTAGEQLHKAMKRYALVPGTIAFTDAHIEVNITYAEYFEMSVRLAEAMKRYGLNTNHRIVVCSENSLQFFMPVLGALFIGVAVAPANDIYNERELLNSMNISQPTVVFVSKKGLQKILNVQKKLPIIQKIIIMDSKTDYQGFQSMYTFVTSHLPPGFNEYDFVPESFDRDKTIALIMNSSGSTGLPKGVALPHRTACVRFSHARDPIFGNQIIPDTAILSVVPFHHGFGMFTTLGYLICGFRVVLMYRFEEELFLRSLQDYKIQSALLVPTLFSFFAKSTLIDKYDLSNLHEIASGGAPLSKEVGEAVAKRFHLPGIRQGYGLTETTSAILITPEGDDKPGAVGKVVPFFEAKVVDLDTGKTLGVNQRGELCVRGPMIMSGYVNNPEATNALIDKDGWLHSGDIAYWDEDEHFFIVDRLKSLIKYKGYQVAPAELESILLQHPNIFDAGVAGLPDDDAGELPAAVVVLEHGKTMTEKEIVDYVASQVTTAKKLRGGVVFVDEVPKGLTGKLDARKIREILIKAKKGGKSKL
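Biochemical qHTS of compounds, final roughly 60 µM downward over six points, against 10 nM purified firefly luciferase using Km concentrations of substrates (10 uM D-luciferin, 10 uM ATP) in Tris acetate pH 7.5 buffer; luminescence output.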
Numbers stand for hits; - = inactive; ? = inconclusive; . = no result shown; [ ] = another dose, or the depositor's remark. Most compounds without a hit are left out; they make up all but 7.3% or so of the library. Calls follow the shape of the dose curve; as a rule, active = well fitted curve in the direction sought with a large enough effect; inconclusive = small, poorly fitted or top-dose-only effect, or another doubt; inactive = no such curve, though single readings can be large; an effect the other way counts as inactive or inconclusive.

SMILES	ELG1 genotoxic	Luc counter	Rab9 prom act	SMN2 splice enh	NPC1 promoter act	FLuc counter
COc1cccc(/C=C/C(=O)c2ccc3c(c2)OCCO3)c1OC	?	.	?	.	3.2µM	0.76µM
CCCOc1ccc(Nc2cc(C)nc(C)n2)cc1	.	.	.	.	.	-
O=C(Nc1nnc(S(=O)(=O)N2CCCc3ccccc32)s1)c1ccccc1Br	.	.	.	.	.	-
COc1cc(Cl)ccc1OCc1cc(C(=O)N(C)Cc2cccc3cnccc23)no1	-	.	?	.	?	13.5µM
Cc1cc(C)nc(-n2nc(C)c3c2N(Cc2ccccc2F)C(=O)CC3c2ccc(Cl)cc2)n1 (centres undefined)	.	.	.	.	.	-
Cc1ccc(NC(=O)C2=C(O)c3sccc3N(C)S2(=O)=O)cc1	-	-	-	?	-	8.5µM
CSc1ccc(/C=C/c2cc(=O)c3ccccc3[nH]2)cc1	-	-	?	-	-	?
O=C(NN1C(=O)/C(=C/C=C/c2ccco2)SC1=S)c1ccncc1	-	.	-	.	-	21µM
COc1ccc2nc(SCC(=O)c3c(C)[nH]c4ccccc34)nc(C)c2c1	.	.	.	-	.	-
CC(=O)Nc1ccc(NC(=O)c2oc3ccc4c(c3c2C)C(=O)CC(C)(C)O4)cc1	.	.	.	.	.	8.5µM
CC(=O)c1cccc(Nc2nc(-c3sc(C)nc3C)cs2)c1	-	.	-	.	-	?
COc1ccc(/C(C)=N/N2C(=O)c3ccccc3NC2c2ccc(O)c(OC)c2)cc1 (centres undefined)	?	.	?	.	-	13µM
Cc1cc(N2CCN(c3cccc(C)c3C)CC2)n2nc(C)c(-c3ccc(Cl)cc3)c2n1	.	.	.	-	.	-
COc1ccc(Nc2nc(-c3sc(C)nc3C)cs2)c(OC)c1	-	.	-	.	-	?
COc1ccc(C(=O)N/N=C/c2ccc(SC)cc2)cc1	-	-	-	-	-	6.7µM
O=C(NCC(c1ccc2c(c1)OCO2)N1CCOCC1)c1cccc(Cl)c1 (centres undefined)	.	.	.	.	.	-
Cc1ccccc1OCC(=O)Nc1ccccc1-c1ccccc1	?	?	0.891µM	?	0.891µM	4.78µM
COc1ccccc1C/C(N)=N/OC(=O)c1cccc([N+](=O)[O-])c1C	-	-	-	-	-	-
Cc1ccc(CN(C(=O)COc2ccc(C(C)(C)C)cc2)C2CCS(=O)(=O)C2)o1 (centres undefined)	.	.	.	-	.	-
Cc1ccc(Nc2c(-c3ccc(N4CCOCC4)cc3)nc3cnccn23)cc1	?	.	-	.	-	5.4µM
COc1ccc(-c2nc3nc(C)cc(Nc4ccc(C(C)=O)cc4)n3n2)cc1	.	.	.	-	.	?
O=C(CCC1N=C2c3ccccc3N=C(SCc3ccc(F)cc3)N2C1=O)NC1CCCCC1 (centres undefined)	.	.	.	.	.	-
CC(C)[C@H](NC(=O)NCCc1ccccc1)C(=O)O	-	-	-	-	-	-
O=C(/C=C/c1ccccc1Cl)NCCc1ccccc1	-	-	?	?	?	19µM
Cc1nc2ccc(-c3nc4ccccc4[nH]3)cc2[nH]1	-	?	0.63µM	2.8µM	1.4µM	4.8µM
SMILES	ELG1 genotoxic	Luc counter	Rab9 prom act	SMN2 splice enh	NPC1 promoter act	FLuc counter
CCC(NC(=O)CCc1c(C)c2cc3c4c(oc3cc2oc1=O)CCCC4)C(=O)O (centres undefined)	-	.	-	.	-	15.1µM
COc1ccc(CCNC(=O)c2cc3c(=O)[nH]c4ccc(C)cc4c3s2)cc1OC	.	.	.	-	.	-
COc1ccc(NC(=O)Nc2ccccc2F)cc1	2.6µM	?	0.45µM	11µM	0.56µM	3.4µM
c1cc2cc(-c3c(-c4ccc5c(c4)OCO5)noc3-c3ccsc3)ccc2[nH]1	-	.	?	.	?	11µM
COc1ccc(C(=O)COC(=O)/C=C/c2ccccc2[N+](=O)[O-])cc1	-	.	.	.	.	.
O=C(COC(=O)c1cccc(O)c1)c1ccccc1	?	.	-	.	-	?
Cc1ccc(OCc2ccoc2C(=O)O)cc1C	-	-	-	-	-	19µM
NC(=O)c1sc2nc(-c3ccccc3)ccc2c1N	?	.	3.2µM	.	1.8µM	2.1µM
COc1ccc(/C(C)=N/NC(=O)c2ccccc2OCc2ccccc2)c(OC)c1	?	-	?	13µM	?	19µM
O=C(O)c1cccc(NC(=O)c2ccccc2NC(=O)c2cccc([N+](=O)[O-])c2)c1	-	.	-	.	-	?
Cc1csc(=S)n1-c1ccccc1	-	-	-	-	-	-
Cc1nc(-c2nc(-c3c(C(=O)NN)noc3C)cs2)cs1	-	-	?	?	-	17µM
COc1ccc(C(=O)Cc2cc(OC)c(OC)cc2[N+](=O)[O-])cc1	-	-	?	?	?	9.53µM
CC1CCCN(C2=NC(=O)/C(=C/c3cn(-c4ccccc4)nc3-c3cccc(S(=O)(=O)N(C)C)c3)S2)C1 (centres undefined)	-	-	-	-	-	?
Cc1cc(=O)oc2cc(OCC(=O)Nc3c(C(C)C)cccc3C(C)C)ccc12	.	.	.	-	.	-
COc1ccc(OCc2cc(C(=O)NCC(C)Oc3cccnc3)no2)c(Cl)c1 (centres undefined)	-	.	?	.	?	15.1µM
COC(=O)Cc1ccc(NC(=S)NNC(=O)c2ccccc2Br)cc1	-	-	-	-	-	-
Cc1ccc(-c2nn3c(C)nnc3c3ccccc23)cc1S(=O)(=O)NCc1ccco1	?	-	-	13µM	-	-
O=C(Nc1ccc(F)cc1)c1c(Cl)nc2ccccn12	?	-	-	?	-	?
Cc1cc(C)cc(C(=O)Nc2ccc(-c3nc4ncccc4o3)cc2)c1	.	.	.	-	.	-
O=C1CCCC/C1=C/Nc1ccc2c(c1)OCO2	?	-	3.55µM	?	2.82µM	10.7µM
O=C(c1cc(-c2cccs2)on1)N1CCOCC1	?	-	?	?	2.82µM	19µM
Cc1ccc(S(=O)(=O)c2cn(C)c3cc(N4CCCC(C)C4)c(F)cc3c2=O)c(C)c1 (centres undefined)	.	.	.	.	.	-
CCOc1ccc(NC(=O)Cn2nc(Cc3cccnc3)c3ccccc3c2=O)cc1	.	.	.	-	.	-
CC(C)Cn1c(=O)c2sccc2n2c(CCCC(=O)NCC(C)c3ccccc3)nnc12 (centres undefined)	.	.	.	.	.	-
SMILES	ELG1 genotoxic	Luc counter	Rab9 prom act	SMN2 splice enh	NPC1 promoter act	FLuc counter
O=C(O)c1ccc(-c2nc(-c3ccccc3)c(-c3cccs3)[nH]2)cc1	-	.	-	.	-	?
COc1ccc(OC)c(/C=N/NC(=O)c2cc3c(OC)c(OC)ccc3[nH]2)c1	-	-	-	-	-	4.8µM
Cn1cc(-c2nnc(-c3ccccc3)o2)c2ccccc21	?	-	2.24µM	2.51µM	2.51µM	0.675µM
CCC1CCCCN1Cc1cn2c(-c3ccc(Br)cc3)nnc2s1 (centres undefined)	.	.	.	.	.	-
CCc1ccc(/C=N/NC(=O)c2c[nH]c3ccccc23)s1	?	-	1.3µM	6.3µM	2µM	6µM
COc1ccccc1C(=O)NNC(=O)c1ccc2ccccc2c1	-	.	-	.	-	12µM
CN(C)/C=C(\C#N)C(=O)N/N=C/c1ccc(Cl)cc1	-	-	?	-	2.2µM	17µM
COc1ccc(Cl)cc1NC(=O)Cn1c(=O)n(Cc2ccco2)c(=O)c2cccnc21	.	.	.	-	.	-
CN1C(=O)/C(=C2\SC(N)=NC2=O)c2ccccc21	-	-	-	-	-	-
